Screen size: about 350,000 compounds; about 9,900 (2.8%) were called active. Not shown: some 15% with an inconclusive outcome. Shown is part of a subset that was picked to be rich in actives. Values without a mark were called inactive. The call rests on the fitted dose curve; in most records, active means well fitted activation curve with a large enough effect; inconclusive means small, poorly fitted or top-dose-only effect; inactive means no such curve, though single readings can be large or run the other way.
Test: A quantitative high throughput screen for small molecules that induce DNA re-replication in MCF 10a normal breast cells. Further: nearly all actives have a fitted effect of over 50% in size. On activity, positive = re-replication: % of control where 0% means no effect.
Settings: MCF 10A DNA re-replication, Hoechst nuclear intensity, 48 h; series mostly up to 46.1 µM; activity, positive = re-replication: at the top concentration
Excerpt: H Molecular Libraries Probe Production Network [MLPCN]
NIH Chemical Genomics Center [NCGC]
Assay Provider: Melvin DePamphilis, NICHD, NIH
Eukaryotic cells normally restrict genome duplication to once per cell division. When this process is aberrant, DNA re-replication occurs when cells reinitiate DNA replication before the first round of replication is complete. DNA re-replication induces the DNA damage response, arrests cell proliferation, and triggers apoptosis. The cell cycle components cyclin A, Cdt-1, Cdc6 and geminin are critical regulators of this process and their misregulation results in DNA re-replication in normal and cancer cells. To identify compounds that induce re-replication in normal cells, an image-based assay was used to measure DNA content of nuclei, as detected by the fluorescent DNA binding dye, Hoechst. Cell nuclei were imaged by a fluorescence scanning plate imager and compounds that induce DNA re-replication were identified by the increase of nuclei with elevated fluorescence intensity
For screening, 250 cells in 5 uL/well were dispensed into black clear 1536-well plates (Aurora) using a solenoid-based dispenser. Following transfer of 23 nL compound or DMSO vehicle by a pin tool, the plates were incubated 48 hr at 37 C and 5% CO2. After addition of 1 uL/well Hoescht stain, the plates were incubated 40 min at 37 C, 5% CO2 and total intensity of fluorescent objects (nuclei) were enumerated by an Acumen Explorer Ex3 (TTP LabTech) fluorescence scanning plate imager (405 nm excitation, 500-530 nm emission).
Keywords: NIH Roadmap, MLPCN, MLI, MLSMR, qHTS, NCGC, DNA replication, cancer
With `COc1ccc(C2(c3ccc(OC)cc3)NC(=O)N(CC(=O)Nc3cc(C)on3)C2=O)cc1` the “activity, positive = re-replication” value was 18.8%.
With `O=C(Nc1nc(-c2ccncc2)cs1)C1COc2ccccc2O1` (stereo not given) the “activity, positive = re-replication” value was 3.86%.
In the case of `Cc1ccc(C)c(NC(=O)C(c2ccccc2)N2CCN(CC(=O)NC3CC3)CC2)c1` (stereo not given), the “activity, positive = re-replication” value is reported as -1.84%.
For `Cc1ccc(NS(=O)(=O)c2ccc(N/N=C/c3ccccc3OCC(=O)O)c([N+](=O)[O-])c2)c(C)c1`, the “activity, positive = re-replication” value was 7.31%.
For `CN(C)C(=O)CCc1ccc2c3c([nH]c2c1)[C@]1(CCC2CCCC2)[C@@H](C(=O)N2CCOCC2)C[C@H](CC(=O)NCc2ccco2)C(=O)N1CC3`, the “activity, positive = re-replication” value was 0.547%.
For `O=C(c1cccc(S(=O)(=O)N2CCCCCC2)c1)N1CCN(Cc2ccccc2)CC1`, the “activity, positive = re-replication” value was 18.3%.
In the case of `C=CCn1c(SCc2c(C)noc2C)nc2sc3c(c2c1=O)CCC(C)C3` (stereo not given), the Potency is reported as 3.66 µM (active).
With `O=C(Nc1cccc(Br)c1)c1ccc2snnc2c1` the “activity, positive = re-replication” value was 8.15%.
For `Cc1nc2c(C(=O)NCc3ccc4c(c3)OCO4)c[nH]n2c(=O)c1Cc1ccccc1F`, the Potency was 7.31 µM (active).
With `Cc1c(/C=N/N2C(=O)C3C4C=CC(C4)C3C2=O)c2ccccc2n1C` (stereo not given) the “activity, positive = re-replication” value was 15.9%.
In the case of `O=C1c2ccccc2[C@@H]2C[C@@H](O)[C@H](Nc3ccccc3Cl)CCN12`, the “activity, positive = re-replication” value is reported as -1.09%.
In the case of `COc1ccc(OC)c(Nc2nc(-c3ccc(O)c(O)c3)cs2)c1`, the Potency is reported as 8.2 µM (active).
For `CCOC(=O)c1cc(C#N)c(N2CCCCC2)nc1-c1ccccc1`, the Potency was 13 µM (active).
In the case of `Cc1nc2cc(C(F)(F)F)ccc2n1CCNc1nc(-c2cc(Cl)c(N)c(Cl)c2)cs1`, the Potency is reported as 23.1 µM (active).
For `COc1ccc(C(=O)NC2CCCc3c2cnn3-c2cccc(C)c2C)c(OC)n1` (stereo not given), the Potency was 18.4 µM (active).
In the case of `CC(C)CCN1CCN=C1N(C)C`, the “activity, positive = re-replication” value is reported as -20.8%.
For `O=C(CNC(=O)c1cc(S(=O)(=O)N2CCOCC2)ccc1N1CCCC1)Nc1ccc(F)c(F)c1`, the “activity, positive = re-replication” value was 16%.
With `Cc1cccc(NC(=O)/C=C/c2ccc3c(c2)OCO3)n1` the “activity, positive = re-replication” value was -25.9%.
For `Cc1cccc(NC(=O)c2cccnc2Cl)n1`, the “activity, positive = re-replication” value was -3.66%.
For `O=c1cc(-c2ccccc2)[nH]c2cc(F)ccc12`, the Potency was 1.3 µM (active).
With `CCOC(=O)c1sc2nc(SC)nc(-c3ccccc3)c2c1N` the “activity, positive = re-replication” value was 13.6%.
For `COc1ccc(-c2nc3n(c2Br)CCC3)cc1`, the “activity, positive = re-replication” value was -5.29%.
For `O=C(Nc1ccc2ccccc2c1[N+](=O)[O-])c1ccccc1`, the “activity, positive = re-replication” value was 14.6%.
With `COc1ccc(C(=O)NCc2ccccc2C)cc1S(=O)(=O)NC1CCCC1` the “activity, positive = re-replication” value was -4.4%.
In the case of `O=S1(=O)CCOC[C@H](Cc2ccccc2)N1Cc1ccccc1Br`, the “activity, positive = re-replication” value is reported as 12%.
With `COc1cc(/C=C(\C#N)C(=O)Nc2ccc3ccccc3c2)c([N+](=O)[O-])cc1OC` the “activity, positive = re-replication” value was 15.9%.
For `CCCCOC(=O)Cn1c(=N)n(CCN(CC)CC)c2ccccc21`, the “activity, positive = re-replication” value was -8.39%.
In the case of `COc1ccc(NC(=O)CSc2nnc(C3CC3)n2C)cc1S(=O)(=O)N1CCCCC1`, the “activity, positive = re-replication” value is reported as -2.92%.
In the case of `O=C(NCCCN1CCOCC1)c1cn(-c2ccccc2)nc1-c1ccc(F)cc1`, the “activity, positive = re-replication” value is reported as 10.2%.
For `CN(CC(=O)Nc1ccc(OC(F)F)cc1)S(=O)(=O)/C=C/c1ccccc1`, the “activity, positive = re-replication” value was -0.819%.
In the case of `COc1ccc(CCNC(=O)COC(=O)Cc2cccc(F)c2)cc1`, the “activity, positive = re-replication” value is reported as 2.75%.
For `COc1ccc(S(=O)(=O)Nc2ccc3oc(C)c(C(C)=O)c3c2)cc1`, the Potency was 5.17 µM (active).
For `COc1ccc2sc(-c3ccc(N(C)C)cc3)c(-c3ccc4cc[nH]c4c3)c2c1`, the Potency was 16.4 µM (active).
In the case of `CC(C)c1cc(NCc2ccccn2)n2c(nc3ccccc32)c1C#N`, the “activity, positive = re-replication” value is reported as 14.3%.
For `CCN(C(=O)CSc1nnnn1-c1ccc(OC)cc1)C1CCS(=O)(=O)C1` (stereo not given), the “activity, positive = re-replication” value was 5%.
For `COC(C/C=C/C(=O)[C@@H](C)OCc1ccccc1)OC`, the Potency was 18.4 µM (active).
For `O=C(N/N=C/c1ccc([N+](=O)[O-])cc1)c1c[nH]c2ccccc12`, the “activity, positive = re-replication” value was 14.1%.
For `Cc1cc(C)c2c3c(sc2n1)C(c1ccccc1)C(C#N)=C(N)O3` (stereo not given), the Potency was 2.82 µM (active).
With `Cc1ccc(CNC(=O)COC(=O)C2CCC2)cc1` the “activity, positive = re-replication” value was -2.9%.
In the case of `CC(C)(C)Nc1c(-c2cccs2)nc2ccccn12`, the “activity, positive = re-replication” value is reported as 2.19%.
With `COc1ccc(CCn2c(=N)c(C(=O)NCc3ccco3)cc3c(=O)n4cccc(C)c4nc32)cc1` the Potency was 18.4 µM (active).
For `O=C(COC(=O)c1ccc(O)cc1O)NC(=O)c1ccccc1`, the “activity, positive = re-replication” value was 0.164%.
With `O=C(CCCOc1ccccc1)NNC(=O)c1ccc(Cl)cc1` the “activity, positive = re-replication” value was -2.69%.
In the case of `O=C(COC(=O)COc1cccc(F)c1)NCC1CCCCC1`, the “activity, positive = re-replication” value is reported as 4.24%.
With `NC1=NOC(=O)C1C1CCCCC1` (stereo not given) the “activity, positive = re-replication” value was 6.94%.
For `C[C@H](CO)N1C[C@H](C)[C@@H](CN(C)Cc2ccc(-c3ccccc3)cc2)Oc2ccc(NC(=O)Cn3cnnn3)cc2C1=O`, the “activity, positive = re-replication” value was 4.97%.
In the case of `Cc1ccc(COc2ccc(/C=N/NC(=O)CN3CCCCC3)cc2)cc1`, the “activity, positive = re-replication” value is reported as 0.536%.
With `Cc1ccn2c(=O)c(NC(=O)c3cccc4ccccc34)c(C)nc2c1` the “activity, positive = re-replication” value was 3.52%.
In the case of `COc1cc(/C=N/NC(=O)c2ccccc2)ccc1OS(=O)(=O)c1ccccc1`, the “activity, positive = re-replication” value is reported as -5.96%.
In the case of `CC(=O)Nc1ccc(Nc2cc(C)nc(Nc3ccc(NC(C)=O)cc3)n2)cc1`, the “activity, positive = re-replication” value is reported as 3.9%.
In the case of `CC(C)(C)OC(=O)C[C@@H]1C/C=C\C[C@@H](CC(=O)NCCO)C(=O)N[C@H](Cc2c[nH]c3ccccc23)COC1=O`, the “activity, positive = re-replication” value is reported as -0.516%.
In the case of `CCOC(=O)C1CCN(C(=O)CN2C(=O)NC(C)(c3ccc4cc(OC)ccc4c3)C2=O)CC1` (stereo not given), the “activity, positive = re-replication” value is reported as 13.8%.
For `CC(C)(C)OC(=O)C1=C(CO)CS[C@@H]2[C@H](NC(=O)Cc3ccccc3)C(=O)N12`, the “activity, positive = re-replication” value was -1.22%.
For `CCOC(=O)N1CCN(CCC(=O)Nc2cc(OC)ccc2OC)CC1`, the “activity, positive = re-replication” value was 1.69%.
In the case of `COc1ccc(NS(=O)(=O)c2cccc(C(=O)NCCc3ccc(S(N)(=O)=O)cc3)c2)cc1`, the “activity, positive = re-replication” value is reported as -1.88%.
For `COc1cc(NS(=O)(=O)c2ccc(NC(=S)NC(=O)c3ccccc3)cc2)nc(OC)n1`, the “activity, positive = re-replication” value was -1.53%.
For `Cc1ccc(-c2nnc(-c3ccc(NC(=O)c4cccs4)cc3)o2)cc1`, the “activity, positive = re-replication” value was 23.4%.
In the case of `COc1cc(C)ccc1OCC(=O)OCC(=O)c1ccc[nH]1`, the “activity, positive = re-replication” value is reported as 3.62%.
With `CCOC(=O)N1CCN(C(=O)CSc2nc(C)nc3c2c(=O)n(C)c(=O)n3C)CC1` the Potency was 0.651 µM (active).
In the case of `COc1ccc(NC(=O)COC(=O)c2n[nH]c3ccccc23)c(OC)c1`, the “activity, positive = re-replication” value is reported as 0.862%.
With `COc1ccccc1NC(=O)/C=C/C(=O)O` the “activity, positive = re-replication” value was 36.3%.
With `c1ccc(COc2ccccc2CNCc2cccnc2)cc1` the “activity, positive = re-replication” value was -1.98%.
In the case of `O=C(c1ccc(Cl)nc1)N1CCN(S(=O)(=O)c2ccc3c(c2)OCCO3)CC1`, the “activity, positive = re-replication” value is reported as -10.9%.
For `CCOc1cc2ccccc2cc1C(=O)Nc1ccccn1`, the “activity, positive = re-replication” value was 5.04%.
In the case of `Cc1ccc(CNC(=O)COc2ccc3c(c2)CCC3)cc1`, the “activity, positive = re-replication” value is reported as 10.2%.

Reference: PubChem BioAssay AID624296 (National Center for Advancing Translational Sciences (NCATS), 2012)
Potency means the concentration at half of the fitted maximal effect.
